Bioassay records (PubChem)
HT1080 IDH1KD tx: kills HT-1080 cells with IDH1 knockdown; Potency, µM (series often up to 46.1 µM), without a hit: at the highest dose activity, negative = toxicity, hits mostly cytotoxic; hit rate 2% among 360,000; HT-1080 IDH1 knockdown viability, ATP luminescence, 48 h; AID 686971;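 also: potency is read from the fitted curve at half-maximal effect; 0% = DMSO wells and -100% = cell-free medium wells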
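% activity derives from luminescence (CellTiter-Glo), normalised to DMSO and no-cell wells. HT-1080-IDH1KD cells, 750/well, had 48 h compound exposure at 37 °C.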
TDP1 cell CPT: growth inhibition of DT40 Tdp1-/-;hTDP1 cells with camptothecin (screen for TDP1 inhibitors) | chicken DT40 Tdp1-/-;hTDP1 cells + 20 nM CPT, ATP luminescence, 48 h | Potency, µM (titrated, usually from 46.2 µM), for the others: top-dose activity change, negative = growth inhibition, most hits filed as inhibitors | hit rate 12% among 420,000 | AID 686979; also: potency is read from the fitted curve at half-maximal effect; nearly all actives have a fitted effect of over 55% in size
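Chicken DT40 Tdp1-/- cells complemented with human TDP1, 400 cells/well, exposed to compounds plus 20 nM camptothecin for at least 48 h at 37 C; viability read as ATP content by CellTiter-Glo luminescence.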
HT1080NT lethal: kills 2HG-producing HT-1080-NT fibrosarcoma cells. HT-1080-NT fibrosarcoma viability, CellTiter-Glo ATP luminescence, 48 h. Potency, µM (titrated, usually from 46.1 µM), for the others: top-dose activity, negative = less viability, hits mostly cytotoxic. hit rate 1.6% among 360,000. AID 686970;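 also: NT is the 2HG producing partner of a matched IDH1 knockdown line; potency is read from the fitted curve at half-maximal effect; 0% = DMSO-treated cells and -100% = media-only wells without cells; nearly all actives have a fitted effect of over 55% in size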
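Luminescent CellTiter-Glo readout after 48 hours of compound exposure at 37 degrees C defined viability of HT-1080-NT cells. Activity was normalized to DMSO wells and cell-free media wells; concentration-response curves were fitted and assigned curve classes.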
DT40 TDP1 no CPT: qHTS for Inhibitors of human tyrosyl-DNA phosphodiesterase 1 (TDP1): qHTS in cells in absence of CPT; DT40 Tdp1-/- hTDP1 cells, no CPT, ATP luminescence, 48 h; Potency, µM (highest dose often 46.2 µM), inactives show at the highest dose activity change, negative = growth inhibition, usual class: inhibitors; hit rate 15% among 420,000; AID 686978, 2013; also: potency is read from the fitted curve at half-maximal effect; nearly all actives have a fitted effect of over 55% in size
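Chicken DT40 Tdp1-/- cells stably complemented with human TDP1 were seeded at 400 cells/well with DMSO in place of 20 nM camptothecin. After compound pinning, cells grew at least 48 hr at 37 °C; viability read by CellTiter-Glo luminescence.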
IL-1B inflam inh: inhibitors of inflammasome signaling (IL-1 beta secretion); THP-1 LPS/ATP IL-1B secretion, AlphaLISA, 16 h; stronger effect = lower value; activity change, % at 57.5 µM; AID 743279; hit rate 4.7% among 360,000; in the data active = activity change below about -50%; inconclusive = mostly about -30% to -49%
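Secreted IL-1B measured by AlphaLISA bead assay after 16 h compound exposure of THP-1 cells; compounds (final up to 57.5 uM) added 1 h before LPS (250 ng/mL) and ATP (1.25 mM) stimulation; lower signal means less secretion.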
Starred values were filed as active, the others as inactive; i = inactive; ? = inconclusive; / = not tested or not shown; ! = not confirmed by another sample. Shown are actives, neighbours in structure and some others; about 19% of the full set was active somewhere. Unless noted, calls follow the shape of the dose curve; as a rule, active = well fitted curve in the direction sought with a large enough effect; inconclusive = small, poorly fitted or top-dose-only effect, or another doubt; inactive = no such curve, though single readings can be large; an effect the other way counts as inactive or inconclusive. Unless noted, % is scaled to controls: 0 for no effect and ±100 for the full control effect.

SMILES	HT1080 IDH1KD tx	TDP1 cell CPT	HT1080NT lethal	DT40 TDP1 no CPT	IL-1B inflam inh
CC(=O)c1cccc(Nc2nc(-c3cccnc3)cs2)c1	?	?	-22%	?	-88*
C=CCn1c(C)cc(C(=O)CSc2nc3ccccc3c(=O)[nH]2)c1C	?	16µM*	-18%	21µM*	-19
CC(C)NC(=O)c1cc2c(-c3ccc(Cl)cc3)nn(C)c2s1	-1%	-8%	0%	-20%	16
CCN(CC)C(=O)C1CCN(c2cc(C)nc3c(-c4ccc(OC)c(OC)c4)c(C)nn23)CC1	/	-26%	/	?	/
C=CCc1ccccc1OCC(O)CN1CCN(Cc2ccc3c(c2)OCO3)CC1 (configuration not stated)	-24%	16µM*!	-19%	?	-20
O=C(/C=C/c1cccnc1)/C=C/c1cccnc1	3.3µM*	1µM*	4.1µM*	0.58µM*	-93*
COC(=O)[C@@]1(Cc2ccc(F)cc2)[C@@H]2[C@@H](CC(=O)[C@H]2CC(=O)C(=O)N(C)C)CN1C(=O)c1ccccc1	4%	?	6%	?	-19
CCc1c(-c2ccc(Br)cc2)ncn1Cc1cccc(-c2ccccc2)c1	?	7.3µM*	?	5.2µM*	-62*
CCOCc1cc(CN2CCN(c3cccc(Cl)c3)CC2)c(O)c2ncccc12	/	8.2µM*	/	7.3µM*	/
COc1ccc(NC(=O)C2Cc3c(-c4ccc(NC(C)=O)cc4)ccnc3O2)cc1 (configuration not stated)	-22%	?	-13%	16µM*	-25
CC1(C(=O)NS(=O)(=O)c2ccccc2Cl)CCN1C(=O)Cc1cccc2ccccc12 (configuration not stated)	2%	-7%	-2%	0%	-1
Cc1cc(C)n2c(NC3CCCC3)c(-c3cc4ccccc4o3)nc2n1	4%	?	-29%	?	15
CCc1ccccc1NC(=O)N1CCN(c2nnc(C)c3c(C)n(-c4ccccc4)nc23)CC1	/	?	/	21µM*	/
O=C(NCc1cccc(Cl)c1)NCc1cccc(Cl)c1	-16%	-6%	-6%	-5%	-9
Cc1ccc(CN2C(=O)c3ccccc3C2c2nnnn2-c2c(C)cccc2C)cc1 (configuration not stated)	-21%	?	-6%	29µM*	-8
Cc1ccn2c(CC(C)(C)C)c(-c3ccc(F)cc3)nc2c1	6%	21µM*	10%	21µM*	11
O=C(Nc1ccc(F)cc1)c1cccc(N2C(=O)C3C4C=CC(C5CC45)C3C2=O)c1 (configuration not stated)	-21%	16µM*	-10%	?	-75*
COc1ccc(NC(=O)Cn2nnc(C(=O)NCCc3ccccc3)c2N)c(OC)c1	11%	-5%	?	19%	26
N#CC1(NC(=O)COc2ccc(C(N)=O)cc2)CCCC1	14%	14%	-3%	2%	0
O=C(CCNC(=O)c1ccc(Br)cc1)Nc1cccc(S(=O)(=O)N2CCCCCC2)c1	-7%	13µM*	1%	?	-18
c1ccc2cc(Sc3ncnc4c3oc3ccccc34)ccc2c1	-1%	?	-2%	?	-7
Cc1cc(C)n2c(Nc3ccc4c(c3)OCCO4)c(-c3ccc(F)cc3)nc2n1	-8%	?	-16%	?	-4
CCOC(=O)c1c(SCCN2CCCC2)n(-c2ccccc2)c(=S)n(-c2ccccc2)c1=O	7.3µM*	4.6µM*	?	5.2µM*	-111*
Cc1ccc(N(CC(=O)NCc2ccc3c(c2)OCO3)S(=O)(=O)c2c(C)noc2C)cc1	-1%	?	-3%	23µM*	-12
CCOCC(=O)Nc1ccc([N+](=O)[O-])cc1C	-4%	0%	-4%	0%	-1
SMILES	HT1080 IDH1KD tx	TDP1 cell CPT	HT1080NT lethal	DT40 TDP1 no CPT	IL-1B inflam inh
CCOC(=O)N1CCN(Cc2ccc3c(c2)CN(C(=O)c2cc(-c4ccccc4)no2)CCO3)CC1	/	?	/	23µM*	/
CC(=O)/C=C(\C)N=Nc1c(O)[nH]c2ccccc12	-15%	9%	-18%	-4%	-7
COc1ccc(NC(=O)COC(=O)c2c3c(nc4ccccc24)CCCC3)cc1	?	?	-14%	?	?
CC(=O)OC/C=C(\C)CC/C=C(\C)CC/C=C(\C)CC/C=C(\C)CC/C=C(\C)CC/C=C(\C)CC/C=C(\C)CC/C=C(\C)CCC=C(C)C	/	10%	/	14%	/
Cc1cc(C(=O)N(C)CC(=O)Nc2ccc(F)c(F)c2F)no1	1%	10%	3%	3%	24
CSc1cc(-c2ccc(Cl)cc2)c(C(=O)NC(C)C)s1	10%	9.2µM*	18%	12µM*	-14
Cc1cc(C)nc(NS(=O)(=O)c2ccc(NC(=O)c3cccc(N4C(=O)CCC4=O)c3)cc2)n1	-2%	-16%	23µM*	6%	0
CCc1nn(C(C)C(=O)N2CCN(Cc3ccccc3)CC2)c(=O)c2cc3occc3n12 (configuration not stated)	5%	?	5%	?	-4
CC1C(=O)N(Cc2cn(CCC3OCCCO3)nn2)CCS(=O)(=O)N1Cc1ccc(-c2cccc(N(C)C)c2)cc1 (configuration not stated)	-3%	?	0%	?	76
COc1ccc(S(=O)(=O)N2CCOC2CNC(=O)C(=O)NCCCN2CCOCC2)cc1 (configuration not stated)	1%	2%	1%	-3%	8
COc1ccc(Nc2cc(C)nc3ccc(OC)cc23)cc1	?	-4%	?	?	-101*
COCCn1c(=O)c(-c2ccc(F)cc2)nc2cnc(N3CCOCC3)nc21	/	-11%	/	21%	/
Cc1nc2cnc(N(C)C)nc2n(CCC#N)c1=O	/	10%	/	30%	/
CCCOCn1cc(F)c(=O)[nH]c1=O	16%	8%	12%	-14%	12
CCOC(=O)C1(C)CCCCCN1C(=O)c1csnn1 (configuration not stated)	1%	-13%	5%	0%	-12
COC(=O)c1cnc(Oc2ccc(NC(=O)NC(=O)c3ccccc3Cl)cc2)cc1C(F)(F)F	0%	?	2%	4.1µM*	8
CCCCc1nn2c(=O)cc(COC(=O)c3cccc(NC(=O)c4cccc(Cl)c4)c3)nc2s1	/	-3%	/	-3%	/
